# Experimental data taken from paper PMC7819943, “Rice protein-binding microarrays: a tool to detect cis-acting elements near promoter regions in rice”.
# In all, about 68,000 sequences were measured (“fluorescence intensity (a.u.)”: median about 9,100, highest 2% from about 16,000 on). Shown is part of a subset that was picked to be rich in the highest values.
# Target: OsWRKY34 (Oryza sativa, UniProt Q0JBA9 1-250)
# Test: protein-binding microarray (RPBM); PBS, 2% BSA, 51.3 ng/ul salmon testes DNA, 50 uM zinc acetate, 200 nM TF, 25 C, 1 h; high values mean tight binding
# Settings: protein: recombinant; tags: N-terminal polyhistidine and DsRed monomer fusion (pET32a); label: CyDye5-dUTP incorporated in the synthesized complementary strand; 3' TTTTT single-stranded linker to array surface; dsDNA, one strand shown
# How it was run: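 Ni–NTA purification followed expression in E. coli BL21-CodonPlus of transcription factors fused N-terminally to a polyhistidine tag and DsRed. At 200 nM in PBS with 2% BSA, salmon testes DNA and 50 µM zinc acetate, the protein was incubated for 1 h at 25 °C with a custom Agilent array that had been primer-extended with Cy5-dUTP and blocked with 2% BSA. After washing, the array was read on an Axon 4000B scanner. The binding signal is per-feature fluorescence intensity in arbitrary units.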
# Chain of OsWRKY34 (Q0JBA9 entry or part of it): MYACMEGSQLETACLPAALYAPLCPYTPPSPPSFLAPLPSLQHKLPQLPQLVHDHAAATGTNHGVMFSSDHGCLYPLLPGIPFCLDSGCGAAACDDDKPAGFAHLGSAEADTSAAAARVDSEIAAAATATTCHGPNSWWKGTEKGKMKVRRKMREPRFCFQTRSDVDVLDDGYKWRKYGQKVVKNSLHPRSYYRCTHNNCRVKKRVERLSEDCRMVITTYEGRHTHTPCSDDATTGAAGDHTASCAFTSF
row,Sequence,binding signal
1,ACTATTACTTCTATTTTCTAGTATTTTTTTTTGTTTCTCTCGGAGTCACCTAGTGCAG,13500 fluorescence intensity (a.u.)
2,TCGCGTAGGGGAGGGGTGAAATATATTTTTTATGCCGGGCCGGAGTCACCTAGTGCAG,18000 fluorescence intensity (a.u.)
3,ACCGTCGTCAGCAACGCCGCTACTGCCACTGCAATTGCCGCGGAGTCACCTAGTGCAG,8320 fluorescence intensity (a.u.)
4,CTTGGCTTGGTTTGGTTTGGTGTTTGATCACGCGGTGGTGCGGAGTCACCTAGTGCAG,20800 fluorescence intensity (a.u.)
5,TGTGTTTGAGGGGTGTGTATGTGTTGTGTTGTAGGTCAACCGGAGTCACCTAGTGCAG,9510 fluorescence intensity (a.u.)
6,AGGTAGTCAAGGTGGACTTATTCCTTTTGTTTCTTCCATTCGGAGTCACCTAGTGCAG,8900 fluorescence intensity (a.u.)
7,CACAGCGTCCACACCCGCGCCGCCGCCGCCCTCACCCTCGCGGAGTCACCTAGTGCAG,8760 fluorescence intensity (a.u.)
8,CGTGTGGTTGATTGTGTGTGCGAGCCGAATGCTGCCTACTCGGAGTCACCTAGTGCAG,9260 fluorescence intensity (a.u.)
9,TGAGTCCTTACCTCTCTCTCTCCAATGTTCGTCTGCGGCACGGAGTCACCTAGTGCAG,8390 fluorescence intensity (a.u.)
10,TGAGAAAGAGAGAGAGAGGGAGATGGCTGGGGAGACGGGGCGGAGTCACCTAGTGCAG,9660 fluorescence intensity (a.u.)
11,CCCATGTTTTTTTTTCATATTTTGCAATCTTCGGTTTAAACGGAGTCACCTAGTGCAG,8520 fluorescence intensity (a.u.)
12,CCCTTTCCTTTTCTTTTTTTTTCTCATTTTATCCACAATTCGGAGTCACCTAGTGCAG,9870 fluorescence intensity (a.u.)
13,AAGTTTAGGGTGAGCAATGTCTGGTTTTCGGGTTCAGGGGCGGAGTCACCTAGTGCAG,13300 fluorescence intensity (a.u.)
14,TTCTTTGGATTTGATTGGTGCCGCCTTTTTTCGCTATTGACGGAGTCACCTAGTGCAG,15600 fluorescence intensity (a.u.)
15,GTCACCCTTCACCACGGCCATCTTCTCCTCGCTCGCCGTCCGGAGTCACCTAGTGCAG,11200 fluorescence intensity (a.u.)
16,ATTTTGGTACTACTCTATATTTTAGTTTGCAGCTTGTGCTCGGAGTCACCTAGTGCAG,10600 fluorescence intensity (a.u.)
17,TCGGCGGCGAGGTGGTGGCGGTGGCGGTGGTGGGAGTAGTCGGAGTCACCTAGTGCAG,15200 fluorescence intensity (a.u.)
18,CTTTTGACTGCCACAGTGTGTTAGGTATATGTTTGTTTCACGGAGTCACCTAGTGCAG,11700 fluorescence intensity (a.u.)
19,TTCAAATCTCATCCGAATTTTTTGTTTTTTATTTTTTTTTCGGAGTCACCTAGTGCAG,8280 fluorescence intensity (a.u.)
20,GGAGGAGCGGTGCGTGGGGTCAGCGGCCGGCGGGAGGGCACGGAGTCACCTAGTGCAG,9670 fluorescence intensity (a.u.)
21,ACTTCCAAGTCTTCGACCGCGACACTCCTTACCCGCACGCCGGAGTCACCTAGTGCAG,8570 fluorescence intensity (a.u.)
22,AAGCGGGGATTTTATGTGGGCAGTGGGTTTTCTTCTTAAACGGAGTCACCTAGTGCAG,19300 fluorescence intensity (a.u.)
23,GAGTAGGATGGGGTTTGATTTTGGGGTTCGTGGGGTCGAGCGGAGTCACCTAGTGCAG,17100 fluorescence intensity (a.u.)
24,TGTGTTGGTGATGTCGATGTGTGGGTGGTGGTTTTTTTTTCGGAGTCACCTAGTGCAG,13800 fluorescence intensity (a.u.)
25,AAGTTTTTGGGTAGTGCTTTTGCGCGCTTTCTCTTGGCTGCGGAGTCACCTAGTGCAG,8150 fluorescence intensity (a.u.)
26,CCTCGGCCTATAGTGTTGGGTTTGGGTGTTGGTTTTTCCCCGGAGTCACCTAGTGCAG,15600 fluorescence intensity (a.u.)
27,CAACGGCGGTGGCGGCGGCGGCGGCGGCGGGGCGGCGTCGCGGAGTCACCTAGTGCAG,8370 fluorescence intensity (a.u.)

row,Sequence,binding signal
1,TGAGGTTTTGGGTTCTTGGGCACTTCTTGTTCTAGCCAAGCGGAGTCACCTAGTGCAG,9900 fluorescence intensity (a.u.)
2,TACCAACATTGTAGCAACAGATTCATCTCTCTTTTTTTTTCGGAGTCACCTAGTGCAG,18100 fluorescence intensity (a.u.)
3,AATTACTATAACACATCTTCCTAACAAATGCACCTCAATACGGAGTCACCTAGTGCAG,8050 fluorescence intensity (a.u.)
4,GAGGGATGTCTTATATCTAGTTTTGTGGTTGGAGGATGATCGGAGTCACCTAGTGCAG,8770 fluorescence intensity (a.u.)
5,CACCGTTGACTTTTTCTCACATGTTTGACCATTCGTCTTACGGAGTCACCTAGTGCAG,48400 fluorescence intensity (a.u.)
6,TTGACCTTTTTAAAACATTTTTGACCGTTCGTCTTATTCACGGAGTCACCTAGTGCAG,10600 fluorescence intensity (a.u.)
7,GGAGATACGGCGAGGGGAGGGGACGGAGGGGCGGGGTGCGCGGAGTCACCTAGTGCAG,24700 fluorescence intensity (a.u.)
8,CCTCTGGTCACGCATTCTACACAGAATCTCTGGTTTTCCCCGGAGTCACCTAGTGCAG,9500 fluorescence intensity (a.u.)
9,CCCACCATTTTATATTATAAGCTGTTTGACTTTTTCTTAACGGAGTCACCTAGTGCAG,13100 fluorescence intensity (a.u.)
10,AGGAGGTGGTATTATTTTTTTTTTGGTAGAGAGGGGAGGGCGGAGTCACCTAGTGCAG,16500 fluorescence intensity (a.u.)
11,GTTGTTTGTTTGAGACTCTGTTCCTTTTGGCTTGGTTTTCCGGAGTCACCTAGTGCAG,12700 fluorescence intensity (a.u.)
12,TTTAGCTTAACTTATTACGATTATGGCTGTGTTTAGTTTCCGGAGTCACCTAGTGCAG,9160 fluorescence intensity (a.u.)
13,GTTCTATTGTACTGGTCAGTTCAGTGGACTCGGTTCTGTTCGGAGTCACCTAGTGCAG,9260 fluorescence intensity (a.u.)
14,TACCCACACCGATCTGCCGCTGCCCAGTTCCACCTACTTTCGGAGTCACCTAGTGCAG,16800 fluorescence intensity (a.u.)
15,TTGGGTTGGGTTGGGTGGTCCATTCTGTACGGTGCGCCGGCGGAGTCACCTAGTGCAG,19600 fluorescence intensity (a.u.)
16,ACCACGTCCCTTTCCATTTTCCCTTGTTTTTTTTCCTCCTCGGAGTCACCTAGTGCAG,11200 fluorescence intensity (a.u.)
17,TTTGTCGTTGCTTCCCTTCTTGGAGACCTTGCCTTGAAGACGGAGTCACCTAGTGCAG,8090 fluorescence intensity (a.u.)
18,CGTATACCTCGGAGAAGTTCTCATCCGCTGACGTGTCCCGCGGAGTCACCTAGTGCAG,19600 fluorescence intensity (a.u.)
19,GTTTGAGGGTTTTTTGTTGGTTTAGAATCATCTTTTTCTTCGGAGTCACCTAGTGCAG,9210 fluorescence intensity (a.u.)
20,GGGGTTTGCTATTCTGGCTCTCTATTAAGCTCATAAAAAACGGAGTCACCTAGTGCAG,23500 fluorescence intensity (a.u.)
21,CCACGCCACGCGCCGCTCTCACTCGGTCACTCTCACTCTTCGGAGTCACCTAGTGCAG,9750 fluorescence intensity (a.u.)
22,CTATTCTTGTGTTTTTTTCTATGTTTAATCCTATGTTTTACGGAGTCACCTAGTGCAG,16600 fluorescence intensity (a.u.)
23,GTAGTCATTCACGTGTTCCTCTTCTCCAGTACTAGTAGCTCGGAGTCACCTAGTGCAG,9710 fluorescence intensity (a.u.)
24,TCTATATTGCTATTTTCATTTTAAAACTATTTCTTGCCACCGGAGTCACCTAGTGCAG,10300 fluorescence intensity (a.u.)
25,GATGTACTGAACTGTTTTTTTTTTCGTTTTTAATTTCTAGCGGAGTCACCTAGTGCAG,8550 fluorescence intensity (a.u.)
26,AGGTGGTGGTGGAGGTGGAGGTGGCGGTGGAGGTGGAGGGCGGAGTCACCTAGTGCAG,38600 fluorescence intensity (a.u.)
27,AGGGTTTTTTTTGTCACTTTCGTTGTCAGTTTCTTTTTTCCGGAGTCACCTAGTGCAG,14100 fluorescence intensity (a.u.)
